The full ranking holds about 33,000 sequences; the median of “normalized occupancy” is about 0.075, and the highest 2% start at about 0.095. This is one part of a sample in which the highest values are shown more often than they occur.
What follows are sequences tested against MaxL homodimer (Homo sapiens, UniProt P61244 1-160) (assay: universal protein-binding microarray (PBM); PBS-based mixture, 10 nM His-tagged protein dimer, 2% milk, 200 ng/uL BSA, 50 ng/uL salmon testes DNA, 0.02% TX-100; detection with Alexa 488 anti-His antibody;; high values mean tight binding). Conditions: protein: recombinant; tags: C-terminal His-tag (pET21a); chain copies: 2; dsDNA, one strand shown.
Summary of the method: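 Each 8-mer received a fluorescence intensity from GenePix 4400A scans of Agilent 4 x 44 K 'all 10-mer' universal arrays. Those arrays had been incubated with His-tagged protein dimer at 10 nM, and the bound protein was marked with a fluorophore-conjugated anti-His antibody at 10 ng/μL. Binding occupancy is the intensity scaled to that of the highest-ranked sequence word.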

Sequence of MaxL homodimer (P61244 whole entry): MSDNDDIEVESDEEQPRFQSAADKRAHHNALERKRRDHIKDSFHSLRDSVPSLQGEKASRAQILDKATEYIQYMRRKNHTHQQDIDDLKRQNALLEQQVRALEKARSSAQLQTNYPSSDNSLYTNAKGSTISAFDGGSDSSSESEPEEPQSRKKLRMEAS

Sequence | binding signal [normalized occupancy]
CACCTGGG | 0.0841
ACACGATC | 0.0822
ATCTCGTA | 0.0765
ACTGGCCT | 0.073
AATAGAGC | 0.0803
AAACGAAG | 0.0718
GGTAGTCA | 0.0743
AAAAATGG | 0.078
AAGCATCC | 0.0817
ATTCAGCA | 0.0725
GAGATCCC | 0.0743
TAACATGA | 0.0906
CGTGCTAA | 0.0881
GACGGTCA | 0.0718
AATGCCCC | 0.0836
CAAATGCG | 0.0791
CACACGTG | 0.553
ATCACGTA | 0.0829
ATGTTTGG | 0.0806
ATGACATG | 0.0993
ACGCGTCC | 0.0815
CAAACAGG | 0.0747
ATCCACAT | 0.0977
AAAGCATC | 0.0796
TAGCATGA | 0.0921

Sequence | binding signal [normalized occupancy]
ACCACCTG | 0.106
ATGTGAGA | 0.0969
CGCTTGTA | 0.0739
ACCATGAT | 0.084
TCAAATAA | 0.0786
GGTTGACA | 0.0758
CACTTTTA | 0.0728
AATTACAG | 0.0778
AGAACGCA | 0.0762
CCACGAGG | 0.182
TACATGCA | 0.0895
CACGCCTA | 0.0938
AAACGCGG | 0.0761
ATTCAGTA | 0.0734
GCGTGCAC | 0.109
ACGCGCGC | 0.0821
AGGCATAG | 0.0784
TAGAACAA | 0.0771
GCATGGTA | 0.106
ACAAACCT | 0.0779
CACGTCCG | 0.0797
AAACAACG | 0.079
AGCATATA | 0.0807
AATGCGGG | 0.0799
CTAAGGTC | 0.0732

Sequence | binding signal [normalized occupancy]
AACACGCC | 0.0909
ATGGATGC | 0.082
GCGTGCCA | 0.09
CCGTGTAC | 0.0796
AAACAAAG | 0.0763
ACCCATGA | 0.0882
ATATGCCA | 0.0822
ACACATTG | 0.102
ACCACATA | 0.0854
AACGAGAC | 0.075
ACACGAGG | 0.144
GCGTGCAA | 0.0963
TAAAGGAA | 0.0741
AACGTGGA | 0.115
CGAAAATC | 0.0726
CAGCGTCA | 0.0719
CCTGCTGA | 0.0756
ACATGTAT | 0.102
AACACGCA | 0.0915
AAACGTTA | 0.0739
AAGCCATC | 0.0756
GAGCATAC | 0.0789
AATTACGG | 0.0744
ATGCGCAG | 0.0789
CGTACACG | 0.0971

Sequence | binding signal [normalized occupancy]
AACCCCCC | 0.0825
AACAGCAC | 0.0765
ACCGTGGA | 0.0797
CCCCGCAG | 0.072
AATGCTTC | 0.0816
CAATGCTC | 0.0774
TCGTGACA | 0.0851
CCAGGTAA | 0.0729
ATCCACGA | 0.0905
AGTTGGTC | 0.0747
ACGAACAG | 0.0753
GTCATGCA | 0.0869
CATGCGAA | 0.0898
AGCGTGTC | 0.0932
ACACGTAG | 0.0822
CATATGCA | 0.0978
ACATGCCC | 0.099
CCATAGGA | 0.0736
CATTTGTA | 0.0834
CGCATGCC | 0.116
AGCCAACA | 0.0808
CACGCGAA | 0.105
ATTTGAGA | 0.0896
CGGACGCA | 0.0735
GAATGTAC | 0.0769

Sequence | binding signal [normalized occupancy]
CCATGTCC | 0.0824
AGCAGATC | 0.077
AGATGTGC | 0.0825
CTCATGCC | 0.0954
AGAACGTG | 0.1
ACATGATC | 0.101
CACAATGG | 0.0783
GATGCTTA | 0.0759
AGGTGCTC | 0.0817
AGGACATA | 0.0758
CATCTCTA | 0.0817
GATTGCAC | 0.0761
CTTAGGCA | 0.0777
GGCGTGAC | 0.0927
ACGCGTTC | 0.0785
CGCCACGA | 0.0799
ATGTGACG | 0.0922
GATCACGA | 0.0786
AGTCGTGA | 0.0749
AAGTGATG | 0.0756
ATCATGAT | 0.0928
AATGCGCC | 0.0731
CAGCACGC | 0.0982
CAACCGTA | 0.0753
TAGTTTGA | 0.0723

Sequence | binding signal [normalized occupancy]
TTGAGAAA | 0.0807
CTGTGGCA | 0.0739
CTCATGGA | 0.0927
AGCTGACA | 0.0754
CATGTGGA | 0.157
CCACGCAC | 0.0964
AACGTCCG | 0.0721
GGCTAGCA | 0.0747
ATGTGTCC | 0.0851
ACGTGGTC | 0.106
ATCGCGTG | 0.127
ATCGCCAG | 0.0753
GGTCAGGA | 0.0732
GAGGTGGC | 0.0764
CCATGGCG | 0.0768
CCCACAGC | 0.0741
TAGGACTA | 0.0732
AGTCAGGC | 0.0722
CATCGTGG | 0.0917
CTATTGTC | 0.079
CCACGTGC | 0.814
CTATATGC | 0.0831
ACCATATC | 0.0845
AATTAATC | 0.0741
ATACGCAT | 0.0968

Sequence | binding signal [normalized occupancy]
CAATCGAC | 0.0743
AGCACGTC | 0.081
CGGCGTGA | 0.0839
ATGTGATG | 0.0968
GCGTGTAA | 0.0923
ACGCCGCT | 0.0763
GTATGTTA | 0.0849
GGGCGTGA | 0.0932
CATCCCAG | 0.0743
GACCAGCA | 0.0755
GGTCCCGA | 0.0733
AACATGCG | 0.101
ACCGCGTG | 0.182
AAACATCC | 0.0762
GACGCTGC | 0.0724
TGAGTTAA | 0.078
CCAATGGA | 0.0747
CGCACTGA | 0.0735
CATGTGAC | 0.168
ACGTGCAG | 0.101
CATGGTCA | 0.0991
ATGTGCGC | 0.0928

Source: article PMC4242493, “Sequence specificity incompletely defines the genome-wide occupancy of Myc”
